Laboratory results: PubChem BioAssay AID1159580 (chemical genetic matrix, 2015)
Screen size: about 5,500 compounds; about 2,000 (36%) were called active. Roughly 18% stayed inconclusive and do not appear here. Cut-off read from the data, not from the text of the source: active = normalized growth mostly below about 0.91 (no sharp cut-off); inconclusive = no clear call, values can overlap the other calls; inactive = mostly above about 0.92. Some of the results follow.

Assay: chemical genetic growth profiling, strain panel (AID 1159580);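 note: tested at 20 µM; growth read once vehicle control cultures reached saturation at 30 °C; 1 = growth at the plate median or of vehicle wells; lower values mean less growth of the strain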
Conditions: growth OD

Measured: normalized growth

C/C=C(/C)C(=O)O[C@@H]1[C@H](OC(C)=O)[C@@]2(CO)C(CC1(C)C)C1=CCC3[C@@]4(C)CC[C@H](O[C@@H]5O[C@H](C(=O)O)[C@@H](O[C@@H]6O[C@H](CO)[C@@H](O)[C@H](O)[C@H]6O)[C@H](O)[C@H]5O[C@@H]5O[C@H](CO)[C@@H](O)[C@H](O)[C@H]5O)[C@](C)(CO)C4CC[C@@]3(C)[C@]1(C)C[C@H]2O (some centres not stated)
inactive: S. cerevisiae deletion strains, locus YKL009W, strain mrt4, hits give low values 1.06 | S. cerevisiae deletion strains, locus YKL068W, hits give low values 1.01 | S. cerevisiae deletion strains, locus YKL085W, strain MDH1 (second series), hits give low values 1.06 | S. cerevisiae deletion strains, locus YKL085W, strain MDH1, hits give low values 1.06 | S. cerevisiae deletion strains, locus YKL160W, strain elf1, hits give low values 1.02 | S. cerevisiae deletion strains, locus YKR001C, strain vps1, hits give low values 1.01 | S. cerevisiae deletion strains, locus YKR026C, strain gcn3, hits give low values 0.99 | S. cerevisiae deletion strains, locus YKR091W, strain srl3, hits give low values 0.99 | S. cerevisiae deletion strains, locus YLL001W, strain dnm1, hits give low values 1.01 | S. cerevisiae deletion strains, locus YLL026W, hits give low values 0.988 | S. cerevisiae deletion strains, locus YLL041C, strain sdh2, hits give low values 0.983 | S. cerevisiae deletion strains, locus YLR027C, strain aat2, hits give low values 0.996 | S. cerevisiae deletion strains, locus YLR039C, strain RIC1, hits give low values 1.04 | S. cerevisiae deletion strains, locus YLR058C, strain SHM2, hits give low values 1.01 | S. cerevisiae deletion strains, locus YLR102C, strain apc9, hits give low values 1.02 | S. cerevisiae deletion strains, locus YLR113W, strain HOG1, hits give low values 0.967 | S. cerevisiae deletion strains, locus YLR221C, strain rsa3, hits give low values 1 | S. cerevisiae deletion strains, locus YLR258W, strain gsy2, hits give low values 0.981 | S. cerevisiae deletion strains, locus YLR262C, strain YPT6 (second series), hits give low values 1.01 | S. cerevisiae deletion strains, locus YLR262C, strain YPT6, hits give low values 1.08 | S. cerevisiae deletion strains, locus YLR268W, strain sec22, hits give low values 1.04 | S. cerevisiae deletion strains, locus YLR320W, strain mms22, hits give low values 0.973 | S. cerevisiae deletion strains, locus YLR330W, strain CHS5, hits give low values 1.01 | S. cerevisiae deletion strains, locus YLR342W, strain FKS1 (second series), hits give low values 1.05 | S. cerevisiae deletion strains, locus YLR342W, strain FKS1, hits give low values 0.988 | S. cerevisiae deletion strains, locus YLR357W, strain rsc2, hits give low values 0.984 | S. cerevisiae deletion strains, locus YLR370C, strain arc18, hits give low values 0.992 | S. cerevisiae deletion strains, locus YLR371W, strain rom2, hits give low values 1.03 | S. cerevisiae deletion strains, locus YLR384C, strain iki3, hits give low values 1 | S. cerevisiae deletion strains, locus YLR418C, strain cdc73, hits give low values 1 | S. cerevisiae deletion strains, locus YML016C, strain PPZ1, hits give low values 1.01 | S. cerevisiae deletion strains, locus YML032C, strain rad52, hits give low values 1.03 | S. cerevisiae deletion strains, locus YML120C, strain ndi1, hits give low values 1.01 | S. cerevisiae deletion strains, locus YML124C, strain tub3, hits give low values 1.02 | S. cerevisiae deletion strains, locus YMR058W, strain fet3, hits give low values 0.99 | S. cerevisiae deletion strains, locus YMR078C, strain ctf18, hits give low values 1.02 | S. cerevisiae deletion strains, locus YMR125W, strain sto1, hits give low values 0.959 | S. cerevisiae deletion strains, locus YMR129W, hits give low values 0.979 | S. cerevisiae deletion strains, locus YMR205C, strain PFK2, hits give low values 0.925 | S. cerevisiae deletion strains, locus YMR223W, strain ubp8, hits give low values 1.02 | S. cerevisiae deletion strains, locus YMR231W, strain pep5, hits give low values 0.973 | S. cerevisiae deletion strains, locus YMR307W, strain GAS1, hits give low values 1.08 | S. cerevisiae deletion strains, locus YNL067W, strain RPL9B, hits give low values 1.02 | S. cerevisiae deletion strains, locus YNL071W, strain lat1, hits give low values 1 | S. cerevisiae deletion strains, locus YNL183C, strain NPR1, hits give low values 0.969 | S. cerevisiae deletion strains, locus YNL209W, strain ssb2, hits give low values 0.988 | S. cerevisiae deletion strains, locus YNL233W, strain BNI4, hits give low values 1.01 | S. cerevisiae deletion strains, locus YNL248C, strain rpa49, hits give low values 1.02 | S. cerevisiae deletion strains, locus YNL250W, strain rad50, hits give low values 1.04 | S. cerevisiae deletion strains, locus YNL271C, strain bni1, hits give low values 1.03 | S. cerevisiae deletion strains, locus YNL298W, strain CLA4, hits give low values 1.01 | S. cerevisiae deletion strains, locus YNL307C, strain MCK1, hits give low values 1.03 | S. cerevisiae deletion strains, locus YNL322C, strain KRE1 (second series), hits give low values 0.983 | S. cerevisiae deletion strains, locus YNL322C, strain KRE1, hits give low values 1.01 | S. cerevisiae deletion strains, locus YNR049C, strain mso1, hits give low values 0.982 | S. cerevisiae deletion strains, locus YNR052C, strain pop2, hits give low values 1.02 | S. cerevisiae deletion strains, locus YOL006C, strain TOP1, hits give low values 0.991 | S. cerevisiae deletion strains, locus YOL012C, strain htz1 1.42 | S. cerevisiae deletion strains, locus YOL147C, strain pex11, hits give low values 1.02 | S. cerevisiae deletion strains, locus YOR001W, strain rrp6, hits give low values 0.992 | S. cerevisiae deletion strains, locus YOR061W, strain CKA2, hits give low values 1.01 | S. cerevisiae deletion strains, locus YOR069W, strain VPS5, hits give low values 1 | S. cerevisiae deletion strains, locus YOR070C, strain gyp1, hits give low values 1 | S. cerevisiae deletion strains, locus YOR080W, strain dia2, hits give low values 0.968 | S. cerevisiae deletion strains, locus YOR083W, strain WHI5, hits give low values 1.02 | S. cerevisiae deletion strains, locus YOR106W, strain vam3, hits give low values 1.01 | S. cerevisiae deletion strains, locus YOR136W, strain idh2, hits give low values 1.02 | S. cerevisiae deletion strains, locus YOR144C, strain elg1, hits give low values 1.02 | S. cerevisiae deletion strains, locus YOR184W, strain ser1, hits give low values 1.02 | S. cerevisiae deletion strains, locus YOR231W, strain MKK1, hits give low values 0.967 | S. cerevisiae deletion strains, locus YOR265W, strain rbl2, hits give low values 0.993 | S. cerevisiae deletion strains, locus YOR270C, strain vph1, hits give low values 0.883 | S. cerevisiae deletion strains, locus YOR290C, strain snf2, hits give low values 0.966 | S. cerevisiae deletion strains, locus YOR316C, strain cot1, hits give low values 1.02 | S. cerevisiae deletion strains, locus YPL051W, strain arl3, hits give low values 1.02 | S. cerevisiae deletion strains, locus YPL055C, strain LGE1, hits give low values 1 | S. cerevisiae deletion strains, locus YPL078C, strain atp4, hits give low values 1.01 | S. cerevisiae deletion strains, locus YPL106C, strain sse1, hits give low values 0.981 | S. cerevisiae deletion strains, locus YPL240C, strain hsp82, hits give low values 1.01 | S. cerevisiae deletion strains, locus YPL241C, strain CIN2, hits give low values 1 | S. cerevisiae deletion strains, locus YPL256C, strain CLN2, hits give low values 0.967 | S. cerevisiae deletion strains, locus YPR119W, strain clb2, hits give low values 1.03 | S. cerevisiae deletion strains, locus YPR141C, strain kar3, hits give low values 1.04 | S. cerevisiae deletion strains, locus YPR163C, strain tif3, hits give low values 1.02 | S. cerevisiae deletion strains, locus YPR167C, strain met16, hits give low values 1.02 | S. cerevisiae deletion strains, strain wtn01, hits give low values 1.02 | S. cerevisiae strains, strain wild type, hits give low values 1.01
